Screen size: about 420,000 compounds; about 64,000 (15%) were called active. Another 27% or so got no clear call; they are omitted. Calls follow the shape of the dose curve; as a rule, active = well fitted inhibition curve with a large enough effect; inconclusive = small, poorly fitted or top-dose-only effect; inactive = flat fitted curve, though single readings scatter. The list is a sample of the results.
Test: qHTS for Inhibitors of human tyrosyl-DNA phosphodiesterase 1 (TDP1): qHTS in cells in absence of CPT; also: nearly all actives have a fitted effect of over 55% in size
Conditions: DT40 Tdp1-/- hTDP1 cells, no CPT, ATP luminescence, 48 h; activity change, negative = growth inhibition: at 46.2 µM (top of the series)
In short: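 Seeded 400 DT40-hTDP1 cells/well (vehicle DMSO, no 20 nM CPT); pinned compounds; ≥48 hr at 37 °C; CellTiter-Glo luminescence as viability measure.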
% is scaled to controls: 0 for no effect and ±100 for the full control effect; potency is read from the fitted curve at half-maximal effect.

Row | SMILES | activity change, negative = growth inhibition | Potency
1 | O=C(NC1=NCCS1)c1ccc(Cl)s1 | 3.11% (inactive) | 
2 | Cc1cc(NC(=O)CSc2nnc(-c3ccc(Cl)s3)o2)no1 |  | 16.4 µM (active)
3 | CCc1[nH]nc(C(=O)N2CCCC(CNS(=O)(=O)c3cccs3)C2)c1C (stereo unspecified) | -1.36% (inactive) | 
4 | Cc1cc(C(=O)COc2ccccc2[N+](=O)[O-])c(C)n1-c1cccc(S(=O)(=O)N2CCOCC2)c1 |  | 23.1 µM (active)
5 | COc1ccc(CCNc2ncnc3onc(-c4ccc(Cl)cc4)c23)c(OC)c1 |  | 14.6 µM (active)
6 | CCCCC(NC(=O)c1cccc(Br)c1)C(=O)O (stereo unspecified) | 1.16% (inactive) | 
7 | Cn1c(SCc2nc3ccccc3s2)nnc1-c1ccc2c(c1)OCO2 | -5.86% (inactive) | 
8 | C/C(CC(=O)Nc1cccc(F)c1)=N\NC(=O)C(=O)NC1CCCCC1 | -22.7% (inactive) | 
9 | CC1(C)CC(=O)C2=C(C1)NCN(CCCN1CCOCC1)C2 | -11.2% (inactive) | 
10 | CCOC(=O)c1c(C)oc2cc(Sc3ccccc3)c(O)c(O)c12 |  | 25.9 µM (active)
11 | CCc1nnc(NC(=O)c2ccco2)s1 | 5.95% (inactive) | 
12 | CCOC(=O)Nc1ccccc1N1C(=O)c2ccccc2C1=O | 7.52% (inactive) | 
13 | CC(C)CN(C(=O)Cn1c(=O)cnc2ccccc21)C1CCS(=O)(=O)C1 (stereo unspecified) | -1.96% (inactive) | 
14 | CCCN=C1N(C)C[C@@H]2[C@@H]3C(=O)N(Cc4ccccc4)C(=O)[C@@H]3[C@](C)(C(=O)OC)N12 | 2.25% (inactive) | 
15 | NC(=S)NN=C1CCCC(C(F)(F)F)C1 (stereo unspecified) |  | 23.1 µM (active)
16 | CCOc1cc(/C=C(\C#N)c2nc(-c3cccs3)c(NC(C)=O)s2)ccc1O |  | 3.66 µM (active)
17 | Cc1sc2ncnc(SCC(=O)NC3CCS(=O)(=O)C3)c2c1C (stereo unspecified) | -15.7% (inactive) | 
18 | CCn1c(SCC(=O)Nc2ccc3c(c2)OCCO3)nnc1-c1ccncc1 | -7.98% (inactive) | 
19 | S=C(c1ccccc1)N1CCCC1 | 0.14% (inactive) | 
20 | COc1ccc(Oc2coc3cc(OC(=O)c4cncc(Br)c4)ccc3c2=O)cc1 | -27.9% (inactive) | 
21 | CC(=O)c1nc(N2C(=O)C3CC=C(C)CC3C2=O)sc1C (stereo unspecified) | -12.9% (inactive) | 
22 | O=C(NCCN1CCOCC1)c1c(F)c(F)c(F)c(F)c1F | 16.8% (inactive) | 

Row | SMILES | activity change, negative = growth inhibition | Potency
23 | CCCCN(CCCC)CCNC(=O)CN1C(=O)COc2ccc(S(=O)(=O)N3CCOCC3)cc21 | -17.6% (inactive) | 
24 | COc1ccccc1N1CCN(C(=O)c2cc(=O)c3cc(C)cc(C)c3o2)CC1 |  | 0.0082 µM (active)
25 | O=C(Cn1cnc2ccccc21)N/N=C/c1ccco1 | 15% (inactive) | 
26 | Cc1ccccc1NC(=O)NNC(=O)OC(C)(C)C | -0.379% (inactive) | 
27 | Cc1ccc(CNC(=O)C2(C(F)(F)F)C/C(=C\Cc3ccccc3)CCCO2)o1 (stereo unspecified) |  | 11.6 µM (active)
28 | Cc1noc(C)c1C(=O)N1CCOCC1 | -9.18% (inactive) | 
29 | Cc1ccc2nc(NC(=O)CSc3nc(=O)n(CCCN(C)C)c4c3CCC4)sc2c1 |  | 13 µM (active)
30 | CN(C)c1ccc(C(CNS(=O)(=O)c2cc(F)ccc2F)N2CCOCC2)cc1 (stereo unspecified) | 5.48% (inactive) | 
31 | CCn1c(CNS(=O)(=O)c2ccc(Cl)cc2)n[nH]c1=S | 1.74% (inactive) | 
32 | Cc1cc(Cl)c(S(=O)(=O)NCC2CCCO2)cc1OCC(N)=O (stereo unspecified) | 9.13% (inactive) | 
33 | COc1cccc(OCc2cc(C(=O)N3CCN(C(=O)c4ccco4)CC3)no2)c1 | -24.7% (inactive) | 
34 | CCOCCOC(=O)C1=C(C)N(C)C(=O)NC1c1ccccc1F (stereo unspecified) | -14.8% (inactive) | 
35 | CC(C)C(=O)NC(C)c1nnc2n1CCN(Cc1cccc3ncccc13)CC2 (stereo unspecified) | -2.35% (inactive) | 
36 | Cc1ccc(N=Cc2c(O)cc(C)oc2=O)c(C)c1 | -7.95% (inactive) | 
37 | CN(C)C1=NC[C@H](Cc2ccccc2)N1CCc1ccc(F)cc1 | -29.6% (inactive) | 
38 | CCC1(C2CCN(Cc3cccnc3)CC2)NC(=O)N(CC2COc3ccccc3O2)C1=O (stereo unspecified) | -22.5% (inactive) | 
39 | Cc1nn2c(=O)cc(COC(=O)c3cccc(NC(=O)COc4ccccc4Cl)c3)nc2s1 | -2.4% (inactive) | 
40 | CCc1ccccc1N1CC(c2nc3ccccc3n2CCCCOc2ccccc2)CC1=O (stereo unspecified) | -19.2% (inactive) | 
41 | O=S(=O)(NCCc1ccccn1)c1cc(Cl)cc(Cl)c1O | 12.2% (inactive) | 
42 | O=C(NNc1cc(Cl)ccc1Cl)c1cccnc1Cl | -2.92% (inactive) | 
43 | CCc1ccccc1N1C(=O)CN(S(=O)(=O)CC)CC1(C)C(=O)NC1CCCCC1 (stereo unspecified) | -10.3% (inactive) | 
44 | COc1ccc(/C=N/OCc2ccccc2C#N)c(OC)c1 | -22.7% (inactive) | 

Row | SMILES | activity change, negative = growth inhibition | Potency
45 | COc1cccc(C(=O)Nc2cccnc2)c1OC | 3.25% (inactive) | 
46 | CCC1CO/C(=C(\C(=C(Cl)Cl)N2CCOCC2)[N+](=O)[O-])N1 (stereo unspecified) | 8.25% (inactive) | 
47 | Cc1ccc(C(=O)N/C(=C/c2cccs2)C(=O)NCC2CCCO2)cc1 (stereo unspecified) | -6.29% (inactive) | 
48 | Cc1noc(C)c1S(=O)(=O)Nc1ccc(C(=O)N2CCN(c3ccc(F)cc3)CC2)cc1 | -25.6% (inactive) | 
49 | O=C(CN1C(=O)/C(=C\c2ccc(C(F)(F)F)cc2)Sc2ccccc21)NCc1ccco1 |  | 13 µM (active)
50 | CSCCC1NC2(C(=O)Nc3ccc(Cl)cc32)[C@@H]2C(=O)N(C3CCCC3)C(=O)[C@H]12 (stereo partly specified) |  | 20.6 µM (active)
51 | COc1ccc(-c2nn(CC(=O)NC3CCCC3)c3c2cnc2ccc(F)cc23)cc1 | -10.7% (inactive) | 
52 | CCN(CC)S(=O)(=O)c1ccc2nc(CSc3nnnn3-c3ccc(O)cc3)[nH]c2c1 | -27.3% (inactive) | 
53 | O=C(Nc1nnc(-c2ccc(F)cc2)s1)c1c(F)cccc1Cl | -13% (inactive) | 
54 | O=C(Cc1cc(=O)[nH][nH]1)N/N=C/c1ccccc1[N+](=O)[O-] | -17.3% (inactive) | 
55 | COc1ccc(C(=O)Oc2ccc(-c3nnco3)cc2)cc1S(=O)(=O)N1CCOCC1 | -22.7% (inactive) | 
56 | NC(=O)c1ncn([C@@H]2O[C@H](CN=C3NS(=O)(=O)c4ccccc43)[C@@H](O)[C@H]2O)n1 | 2.67% (inactive) | 
57 | CCN1CCN(C(C(=O)NC2CCCC2)c2cc3c(cc2[N+](=O)[O-])OCO3)CC1 (stereo unspecified) | 6.31% (inactive) | 
58 | O=C(O)C1CCN(S(=O)(=O)N2CCOCC2)CC1 | 0.819% (inactive) | 
59 | O=C(c1ccc(F)cc1)c1cn(Cc2ccc(F)cc2)c2cc3c(cc2c1=O)OCCO3 | -19.6% (inactive) | 
60 | Cc1cc(NC(=O)COc2ccccc2C#N)no1 | 14.4% (inactive) | 
61 | Cc1cc(C(=O)N/N=C/c2ccccc2[N+](=O)[O-])c(C)o1 | -20.6% (inactive) | 
62 | COc1ccc(Cn2ccnc2SCC(=O)Nc2ccc3c(c2)OCO3)cc1 | -18.2% (inactive) | 
63 | CC/C(=N\NC(=O)c1c(C)nc2ccccn12)c1ccc(Cl)cc1 | -28.9% (inactive) | 
64 | CCCn1c(N)c(C(=O)CSc2nnc3n2CCCCC3)c(=O)[nH]c1=O | 6.82% (inactive) | 
65 | CCCCNC(=O)c1onc(CSc2cccc(OC)c2)c1C(=O)O | -11% (inactive) | 
66 | Cc1ccc(N(C(=O)c2sc(C)nc2C)C(C(=O)NC(C)(C)C)c2ccncc2)cc1 (stereo unspecified) | -7.84% (inactive) | 

Row | SMILES | activity change, negative = growth inhibition | Potency
67 | CCC(C)(C)NC(=O)/C=C/c1cc(OC)c(OC)c(S(=O)(=O)N2CCc3ccccc32)c1 | -16% (inactive) | 
68 | COC(=O)C1=C(C)N(C)C(C)=C(C(=O)OC)C1c1cccc(Br)c1 | -23.5% (inactive) | 
69 | CCc1noc(C)c1C(=O)N1CCCSC1=Nc1ccccc1OC | 2.59% (inactive) | 
70 | COc1ccccc1OCCC(=O)OCC(=O)NCc1ccccc1 | -7.82% (inactive) | 
71 | COc1ccc(NC(=O)C2CCCN(S(=O)(=O)c3cccc4cccnc34)C2)cc1OC (stereo unspecified) | -70.6% (inactive) | 
72 | Cc1cc(F)ccc1NS(=O)(=O)c1ccc(-n2cccn2)cc1 |  | 16.4 µM (active)
73 | Nc1cc(=O)nc(SCc2ccccc2)n1Cc1ccco1 | -21.7% (inactive) | 
74 | CCOc1ccc(NC(=O)CC2NCCNC2=O)cc1 (stereo unspecified) | 17.8% (inactive) | 
75 | COc1ccc(C(=S)Nc2ccccc2)cc1 | -15.9% (inactive) | 
76 | COc1ccc(C(=O)NCC(c2ccc(N(C)C)cc2)N2CCc3ccccc32)c(OC)c1 (stereo unspecified) |  | 20.6 µM (active)
77 | CN(C)/C=C(\C#N)C(=O)c1cccnc1Oc1ccc(F)cc1F | -1.4% (inactive) | 
78 | O=C(C(Cl)Cl)N1CCN(c2ccccn2)CC1 | -8.55% (inactive) | 
79 | Cc1cc2c(cc1C)C(c1cccc(OC(C)C)c1)CC(=O)N2 (stereo unspecified) |  | 23.1 µM (active)
80 | C[C@@H](O)c1nc2ccccc2n1N | 10.4% (inactive) | 
81 | CNS(=O)(=O)c1cccc(C(=O)OCC(=O)N2c3ccccc3NC(=O)C2(C)C)c1 | -12.8% (inactive) | 
82 | COc1ccc(CN2CCc3nc(Nc4ccccc4)ncc3C2)c(OC)c1OC |  | 20.6 µM (active)
83 | S=c1nccc(-c2cc(Cl)sc2Cl)[nH]1 | -28% (inactive) | 
84 | O=C(COC(=O)c1ccccc1)c1ccc2c(c1)OCCO2 | -6.69% (inactive) | 
85 | CC(C)OC(=O)c1c(NC(=O)c2ccco2)sc2c1CCCC2 | 2.44% (inactive) | 
86 | O=C(Nc1ccc(F)cc1)C(=O)c1cn(CC(=O)N2CCOCC2)c2ccccc12 | 2.69% (inactive) | 
87 | O=C1NC(O)CCN1C1CC(O)C(CO)O1 (stereo unspecified) | -5.27% (inactive) | 
88 | COc1ccc(/C=C(/NC(=O)c2ccco2)C(=O)Nc2ccc(C(C)=O)cc2)cc1 | -8.62% (inactive) | 

Row | SMILES | activity change, negative = growth inhibition | Potency
89 | COc1cc2[nH]c(=S)n(CCN3CCCCC3C)c(=O)c2cc1OC (stereo unspecified) | -19.2% (inactive) | 
90 | CC(C)c1cccc(C(C)C)c1Nc1cn[nH]c1 |  | 20.6 µM (active)
91 | Cc1c(C(=O)N2CCCC2)oc2c1-c1nn(CC(=O)NCc3ccc(OC(C)C)cc3)cc1CC2 |  | 20.6 µM (active)
92 | CCOC(=O)C(C)n1cnc2c(nnn2-c2cccc(OC)c2)c1=O (stereo unspecified) | 2.83% (inactive) | 
93 | O=C(CN1C(=O)CCn2nc(-c3ccccc3)cc21)NCc1ccccc1 | -14% (inactive) | 
94 | Cn1cc(CN2CCC(C(O)CCc3ccccc3)CC2)c(-c2ccccc2F)n1 (stereo unspecified) | -15.1% (inactive) | 
95 | COC(=O)C1=C(C)N(C)C(=S)NC1c1cc(OC)ccc1OC (stereo unspecified) | -6.15% (inactive) | 
96 | C=CCN1C=C(C(=O)c2ccccc2)C(=O)CC1 | -0.111% (inactive) | 
97 | CCc1c(O)cc2n(c1=O)-c1ccccc1C2(C)C | -23.2% (inactive) | 
98 | Cc1ccc(S(=O)(=O)NCc2cn3ccsc3n2)c(C)c1 | -25.2% (inactive) | 
99 | CC(=O)Nc1cccc(-c2nc3ccccc3s2)c1C | -5.62% (inactive) | 
100 | O=C(NCCc1ccc(Cl)cc1)c1cccc(N2CCCC2=O)c1 | -17.4% (inactive) | 
101 | Cc1ccc(C(=O)N2CCC(n3nccc3NC(=O)Nc3cccc(F)c3)CC2)cn1 | 10.4% (inactive) | 
102 | CCOc1ccc(OCC)c(-c2c(=O)n(OCc3ccc(Cl)cc3)c3ccccc3[n+]2[O-])c1 |  | 8.2 µM (active)
103 | Cc1ccc(NC(=O)CSc2nc3ccccc3c3nc(CCn4cncc4C)nn23)cc1F |  | 20.6 µM (active)
104 | COc1ccc(CCNC(=O)C2CCCN2C(=O)Nc2ccccc2)cc1OC (stereo unspecified) | 5.92% (inactive) | 
105 | CCOc1ccc(N(C)S(=O)(=O)c2cnc[nH]2)cc1 | -8.49% (inactive) | 
106 | CC1CCCCN1S(=O)(=O)c1ccc(C(=O)Nc2nnc(-c3cccs3)o2)cc1 (stereo unspecified) |  | 5.8 µM (active)

Source: PubChem BioAssay AID686978 (National Center for Advancing Translational Sciences (NCATS), 2013)
